Assay results as given in PubChem BioAssay AID1159580 (chemical genetic matrix, 2015).
Out of some 5,500 compounds screened, about 2,000 (36%) were called active. About 18% were inconclusive and are not listed. Cut-off read from the data, not from the text of the source: active = normalized growth mostly below about 0.91 (no sharp cut-off); inconclusive = no clear call, values can overlap the other calls; inactive = mostly above about 0.92. The list shows a part of the results.

Assay: chemical genetic growth profiling, strain panel (AID 1159580);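 note: tested at 20 µM; growth read once vehicle control cultures reached saturation at 30 °C; 1 = growth at the plate median or of vehicle wells; lower values mean less growth of the strain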
Conditions: growth OD
[1] = S. cerevisiae deletion strains, locus YAL013W, strain DEP1, hits give low values
[2] = S. cerevisiae deletion strains, locus YBR229C, strain ROT2, hits give low values
[3] = S. cerevisiae deletion strains, locus YDL101C, strain DUN1, hits give low values
[4] = S. cerevisiae deletion strains, locus YDL134C, strain PPH21, hits give low values
[5] = S. cerevisiae deletion strains, locus YDR150W, strain NUM1, hits give low values
[6] = S. cerevisiae deletion strains, locus YEL061C, strain CIN8, hits give low values
[7] = S. cerevisiae deletion strains, locus YGR078C, strain PAC10, hits give low values
[8] = S. cerevisiae deletion strains, locus YHR030C, strain SLT2, hits give low values
[9] = S. cerevisiae deletion strains, locus YHR087W, strain rtc3, hits give low values
[10] = S. cerevisiae deletion strains, locus YJR043C, strain POL32, hits give low values
[11] = S. cerevisiae deletion strains, locus YJR075W, strain HOC1, hits give low values
[12] = S. cerevisiae deletion strains, locus YLR039C, strain RIC1, hits give low values
[13] = S. cerevisiae deletion strains, locus YLR058C, strain SHM2 (second series), hits give low values
[14] = S. cerevisiae deletion strains, locus YLR085C, strain ARP6, hits give low values
[15] = S. cerevisiae deletion strains, locus YLR262C, strain YPT6, hits give low values
[16] = S. cerevisiae deletion strains, locus YML094W, strain GIM5, hits give low values
[17] = S. cerevisiae deletion strains, locus YMR219W, strain ESC1, hits give low values
[18] = S. cerevisiae deletion strains, locus YMR263W, strain SAP30, hits give low values
[19] = S. cerevisiae deletion strains, locus YNL153C, strain GIM3, hits give low values
[20] = S. cerevisiae deletion strains, locus YNL298W, strain CLA4 (second series), hits give low values
[21] = S. cerevisiae deletion strains, locus YNL322C, strain KRE1, hits give low values
[22] = S. cerevisiae deletion strains, locus YNR030W, strain Alg12, hits give low values
[23] = S. cerevisiae deletion strains, locus YOL006C, strain TOP1, hits give low values
[24] = S. cerevisiae deletion strains, locus YPL055C, strain LGE1, hits give low values
[25] = S. cerevisiae deletion strains, locus YPL241C, strain CIN2, hits give low values
[26] = S. cerevisiae deletion strains, locus YPR135W, strain CTF4, hits give low values
[27] = S. cerevisiae strains, strain wild type, hits give low values
[28] = S. cerevisiae deletion strains, locus YMR307W, strain GAS1, hits give low values

Measured: normalized growth

Cc1ccc(-c2csc(CC#N)n2)cc1C
active: [12] 0.774 | [15] 0.78
inactive: [1] 0.987 | [2] 0.961 | S. cerevisiae deletion strains, locus YCL061C, strain MRC1, hits give low values 0.912 | [3] 0.963 | [4] 0.977 | [5] 0.989 | [6] 0.951 | [7] 0.951 | [8] 0.716 | [9] 0.97 | [10] 0.97 | [11] 0.914 | [13] 0.961 | [14] 0.823 | [16] 0.944 | [17] 0.961 | [18] 0.974 | [19] 0.929 | [20] 0.882 | [21] 0.962 | [22] 0.962 | [23] 0.758 | [24] 0.946 | [25] 0.859 | [26] 0.801 | [27] 0.969

S=c1nc2[nH]c3ccccc3c2n[nH]1
inactive: [1] 0.98 | [2] 0.982 | [3] 0.985 | [4] 0.973 | [5] 1.01 | [6] 1 | [7] 0.976 | [8] 0.962 | [9] 1.04 | [10] 0.974 | [11] 1 | [12] 0.996 | [13] 0.99 | [14] 0.927 | [15] 0.995 | [16] 0.978 | [17] 0.994 | [18] 1.03 | [19] 0.977 | [20] 0.944 | [21] 0.991 | [22] 0.972 | [23] 1 | [24] 1 | [25] 0.974 | [26] 0.916 | [27] 0.984

CNC(=O)[C@H]1O[C@@H](n2cnc3c(NCc4cccc(I)c4)ncnc32)C(O)[C@H]1O (stereo partly drawn)
inactive: S. cerevisiae deletion strains, locus YAL040C, strain CLN3, hits give low values 0.988 | S. cerevisiae deletion strains, locus YCL061C, strain MRC1 (second series), hits give low values 0.998 | S. cerevisiae deletion strains, locus YDR363W, strain ESC2, hits give low values 1.01 | S. cerevisiae deletion strains, locus YER002W, strain NOP16, hits give low values 0.993 | [7] 1.01 | [18] 0.999 | [28] 0.992 | S. cerevisiae deletion strains, locus YNL128W, strain TEP1, hits give low values 0.994 | S. cerevisiae deletion strains, locus YNL175C, strain NOP13, hits give low values 1.01 | S. cerevisiae deletion strains, locus YNL197C, strain WHI3, hits give low values 0.998 | S. cerevisiae deletion strains, locus YNL224C, strain SQS1, hits give low values 1.02 | [21] 0.992 | S. cerevisiae deletion strains, locus YOR083W, strain WHI5 (second series), hits give low values 0.991 | [24] 1.01 | [25] 1

O=C(Nc1cccc(C(F)(F)F)c1)c1cncc(C#Cc2ccccc2)c1
inactive: S. cerevisiae deletion strains, locus YAR019C, strain CDC15, hits give low values 0.971 | S. cerevisiae deletion strains, locus YBL105C, strain PKC1, hits give low values 0.98 | S. cerevisiae deletion strains, locus YBR135W, strain CKS1, hits give low values 0.983 | S. cerevisiae deletion strains, locus YBR136W, strain MEC1, hits give low values 0.982 | S. cerevisiae deletion strains, locus YBR160W, strain CDC28, hits give low values 0.983 | S. cerevisiae deletion strains, locus YDL017W, strain CDC7, hits give low values 0.983 | S. cerevisiae deletion strains, locus YDL028C, strain MPS1, hits give low values 0.978 | [3] 0.987 | S. cerevisiae deletion strains, locus YDL108W, strain KIN28, hits give low values 0.984 | S. cerevisiae deletion strains, locus YDL132W, strain cdc53, hits give low values 0.983 | S. cerevisiae deletion strains, locus YDL214C, strain PRR2, hits give low values 0.905 | S. cerevisiae deletion strains, locus YDR052C, strain DBF4, hits give low values 0.983 | S. cerevisiae deletion strains, locus YDR054C, strain cdc34, hits give low values 0.963 | S. cerevisiae deletion strains, locus YDR226W, strain ADK1, hits give low values 0.973 | S. cerevisiae deletion strains, locus YDR477W, strain SNF1, hits give low values 0.929 | S. cerevisiae deletion strains, locus YER123W, strain YCK3, hits give low values 0.809 | S. cerevisiae deletion strains, locus YER133W, strain GLC7, hits give low values 0.936 | S. cerevisiae deletion strains, locus YFL009W, strain cdc4, hits give low values 0.968 | S. cerevisiae deletion strains, locus YFL029C, strain CAK1, hits give low values 0.97 | S. cerevisiae deletion strains, locus YFR003C, strain YPI1, hits give low values 0.983 | S. cerevisiae deletion strains, locus YFR019W, strain FAB1, hits give low values 0.862 | S. cerevisiae deletion strains, locus YFR028C, strain CDC14, hits give low values 0.969 | S. cerevisiae deletion strains, locus YGR040W, strain KSS1, hits give low values 0.89 | S. cerevisiae deletion strains, locus YGR052W, strain FMP48, hits give low values 0.977 | S. cerevisiae deletion strains, locus YGR092W, strain DBF2, hits give low values 0.826 | S. cerevisiae deletion strains, locus YHR079C, strain IRE1, hits give low values 0.854 | S. cerevisiae deletion strains, locus YHR082C, strain KSP1, hits give low values 0.905 | S. cerevisiae deletion strains, locus YHR205W, strain SCH9, hits give low values 0.776 | S. cerevisiae deletion strains, locus YIL147C, strain SLN1, hits give low values 0.98 | S. cerevisiae deletion strains, locus YJL095W, strain BCK1, hits give low values 0.903 | S. cerevisiae deletion strains, locus YJL128C, strain PBS2, hits give low values 0.978 | S. cerevisiae deletion strains, locus YJL157C, strain FAR1, hits give low values 0.878 | S. cerevisiae deletion strains, locus YJR016C, strain ILV3, hits give low values 0.983 | S. cerevisiae deletion strains, locus YJR066W, strain TOR1 (second series), hits give low values 0.905 | S. cerevisiae deletion strains, locus YJR066W, strain TOR1, hits give low values 0.865 | S. cerevisiae deletion strains, locus YKL048C, strain ELM1, hits give low values 0.877 | S. cerevisiae deletion strains, locus YKL067W, strain YNK1, hits give low values 0.901 | S. cerevisiae deletion strains, locus YKL101W, strain HSL1, hits give low values 0.883 | S. cerevisiae deletion strains, locus YKL193C, strain SDS22, hits give low values 0.982 | S. cerevisiae deletion strains, locus YKL203C, strain TOR2, hits give low values 0.937 | S. cerevisiae deletion strains, locus YLR113W, strain HOG1, hits give low values 0.902 | S. cerevisiae deletion strains, locus YLR133W, strain CKI1, hits give low values 0.868 | S. cerevisiae deletion strains, locus YLR403W, strain SFP1, hits give low values 0.843 | S. cerevisiae deletion strains, locus YML070W, strain DAK1, hits give low values 0.914 | S. cerevisiae deletion strains, locus YMR001C, strain CDC5, hits give low values 0.98 | S. cerevisiae deletion strains, locus YMR205C, strain PFK2 (second series), hits give low values 0.935 | S. cerevisiae deletion strains, locus YMR277W, strain FCP1, hits give low values 0.975 | S. cerevisiae deletion strains, locus YNL006W, strain LST8, hits give low values 0.981 | S. cerevisiae deletion strains, locus YNL020C, strain ARK1, hits give low values 0.853 | S. cerevisiae deletion strains, locus YNL161W, strain CBK1, hits give low values 0.985 | S. cerevisiae deletion strains, locus YNL183C, strain NPR1, hits give low values 0.919 | S. cerevisiae deletion strains, locus YNL207W, strain RIO2, hits give low values 0.99 | S. cerevisiae deletion strains, locus YNL222W, strain SSU72, hits give low values 0.978 | S. cerevisiae deletion strains, locus YNL307C, strain MCK1 (second series), hits give low values 0.77 | S. cerevisiae deletion strains, locus YOL078W, strain AVO1, hits give low values 0.977 | S. cerevisiae deletion strains, locus YOL136C, strain PFK27, hits give low values 0.899 | S. cerevisiae deletion strains, locus YOR061W, strain CKA2, hits give low values 0.875 | S. cerevisiae deletion strains, locus YOR119C, strain RIO1, hits give low values 0.977 | S. cerevisiae deletion strains, locus YOR231W, strain MKK1, hits give low values 0.915 | S. cerevisiae deletion strains, locus YOR329C, strain SCD5, hits give low values 0.981 | S. cerevisiae deletion strains, locus YPL031C, strain PHO85, hits give low values 0.916 | S. cerevisiae deletion strains, locus YPL153C, strain RAD53, hits give low values 0.921 | S. cerevisiae deletion strains, locus YPL204W, strain HRR25, hits give low values 0.883 | S. cerevisiae deletion strains, locus YPL209C, strain IPL1, hits give low values 0.988 | S. cerevisiae deletion strains, locus YPL256C, strain CLN2, hits give low values 0.897 | S. cerevisiae deletion strains, locus YPR025C, strain CCL1, hits give low values 0.977 | S. cerevisiae deletion strains, locus YPR106W, strain ISR1, hits give low values 0.977 | S. cerevisiae deletion strains, locus YPR111W, strain DBF20, hits give low values 0.964 | S. cerevisiae deletion strains, strain NNK1, hits give low values 0.974 | S. cerevisiae deletion strains, strain TSCII, hits give low values 0.989
active: [8] 0.847

O=C(O)c1cncc(C#Cc2ccccc2)c1
inactive: [1] 0.982 | [2] 0.976 | [3] 0.991 | [4] 1.01 | [5] 1.01 | [6] 1 | [7] 0.957 | S. cerevisiae deletion strains, locus YGR229C, strain SMI1, hits give low values 0.957 | [8] 0.956 | [9] 1 | [10] 0.957 | [11] 0.961 | [12] 0.976 | [13] 0.949 | [14] 1.04 | [15] 0.996 | [16] 1.02 | [17] 0.972 | [18] 0.981 | [28] 1.03 | [19] 0.931 | [20] 0.991 | [21] 0.971 | [22] 0.989 | [24] 1 | [25] 1.01 | [26] 0.935
